# The whole screen tested about 2,500 compounds, of which about 980 (39%) were called active.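 How the source made its calls: active means mean inhibition at 5 µM reaching about 45% (limit read from the data); inactive means the rest.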 Only a sample is shown.
# Assay: blockers of Gli reporter signaling – single concentration, luciferase luminescence, Sufu-KO-LIGHT cells, confirmation (AID 602428);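 further: plate controls were DMSO-treated cells for no effect and wells lacking cells for full effect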
# Conditions: at 5 µM, active compounds read high
row,SMILES,inhibition
1,Cc1onc(-c2ccccc2)c1C(=O)Nc1ccccc1C#N,14.9% (inactive)
2,CC(=O)/C(=N\Nc1ccc(Cl)cc1Cl)Sc1cccc2cccnc12,57.7% (active)
3,CC1(C)CC(=O)c2c(n(S(=O)(=O)c3ccccc3)c3ccc(NS(=O)(=O)c4ccccc4)cc23)C1,19.1% (inactive)
4,CN(c1ccc2nc3ccccc3c(=O)n2n1)C1CCCCC1,79.3% (active)
5,Nc1ccc(C(=O)N2CCN(S(=O)(=O)c3ccc(Cl)cc3)CC2)cc1[N+](=O)[O-],17.8% (inactive)
6,CC(=O)Nc1ccc(NC(=O)c2ccc3c(c2)C(=O)N(c2ccccc2C)C3=O)cc1,28.9% (inactive)
7,CSc1ncccc1C(=O)Nc1nc2ccc(F)cc2s1,79.4% (active)
8,Cc1ccc(C)c(S(=O)(=O)N2CCN(c3ncnc4sccc34)CC2)c1,54% (active)
9,Cc1cc(C)c(SCCc2ccncc2)c(C)c1,27% (inactive)
10,CNc1nnc(-c2ccco2)s1,23.3% (inactive)
11,N#Cc1ccc(C(=O)Nc2nc(-c3cccs3)c(C(=O)C(F)(F)F)s2)cc1,66% (active)
12,CC(C)c1ccc(OCC(O)CN2CCN(c3ccccn3)CC2)cc1 (configuration not stated),10.6% (inactive)
13,CCc1ccc(C2C(C#N)=C(N)N(N3CCOCC3)C3=C2C(=O)CC(C)(C)C3)s1 (configuration not stated),7.97% (inactive)
14,COc1ccccc1CNC(=O)C1CCN(c2nc3ccccc3o2)CC1,25.9% (inactive)
15,Cc1cccc2nc(CSc3nc4[nH]ncc4c(=O)n3-c3cccc(Cl)c3)cc(=O)n12,64.1% (active)
16,Cc1nonc1C1CCCN1C(=O)c1cc(COc2cccc(C(F)(F)F)c2)on1 (configuration not stated),26.7% (inactive)
17,NC(N)=Nc1nc(-c2ccccc2)c2cc(Cl)ccc2n1,31.6% (inactive)
18,O=C(Nc1nc2ccc([N+](=O)[O-])cc2s1)c1ccc(S(=O)(=O)N2CCCc3ccccc32)cc1,82.2% (active)
19,O=C(O)CCCn1cc(NC(=O)COc2cccc(Cl)c2)cn1,12.9% (inactive)
20,COc1ccccc1N1CCN(Cc2cc(OC)c3c(c2)OCO3)CC1,14.2% (inactive)
21,CC(=O)Nc1cccc(OCC(=O)/C=C2\N(C)c3ccccc3C2(C)C)c1,54.9% (active)

row,SMILES,inhibition
1,CN1C(CC(=O)Nc2ccc(Br)cc2)c2ccccc2CC1(C)C (configuration not stated),11.3% (inactive)
2,CNc1ccc(SC#N)cc1,13.2% (inactive)
3,COc1ccc(C(=O)NCc2nnc(SCCOc3ccccc3)n2C)cc1,28.6% (inactive)
4,CC(C)Oc1ccc(/C=N/NC(=O)c2nnn(-c3nonc3N)c2CN(C)C2CCCCC2)cc1,24.6% (inactive)
5,COc1ccc(NS(=O)(=O)c2ccc(NC(C)=O)cc2)cc1OC,51.5% (active)
6,CN(C)CCSc1nc(N)c2c3c(sc2n1)COC(C)(C)C3,16.1% (inactive)
7,CCCC1=Nc2cc(C(=O)NCc3ccco3)ccc2Sc2ccccc21,31.8% (inactive)
8,O=C1/C(=C\c2cccnc2)CN(Cc2ccccc2)C/C1=C\c1cccnc1,19.9% (inactive)
9,C=CCC1(CC=C)CCCN1C(=O)c1cc(COc2ccc(-n3cncn3)cc2)on1,78.5% (active)
10,O=C(O)c1ccc(N/N=C/c2ccc3ncccc3c2)cc1,61.1% (active)
11,Cc1ccc(NC(=O)CN(C)CC(=O)Nc2cccc(F)c2)cc1[N+](=O)[O-],67.8% (active)
12,O=[N+]([O-])c1ccc(N2CCN(CC(O)COc3ccccc3)CC2)cc1 (configuration not stated),27.5% (inactive)
13,CC(C)C(=O)Nc1nnc(SCC(=O)N2C(C)CCCC2C)s1 (configuration not stated),17.7% (inactive)
14,COc1cc(C(=O)OC(C)C(=O)NCC2CCCCC2)cc(NC(=O)c2ccco2)c1OC (configuration not stated),13.1% (inactive)
15,C=CCOC(=O)C1=C[C@@H](c2ccc3c(c2)OCO3)C[C@@H](OCCCCO)O1,28.9% (inactive)
16,CCOc1ccc(-n2c(O)c(/C=N/c3ccnn3Cc3ccncc3)c3ccccc3c2=O)cc1,28% (inactive)
17,Cc1ccc(Nc2nc(N3CCOCC3)nc(N3CCOCC3)n2)cc1Cl,33.3% (inactive)
18,CCC1CCCCN1CCCNC(=O)Cn1nc(-c2ccccc2)ccc1=O (configuration not stated),13.3% (inactive)
19,COc1ccc(C(=O)NC2CCCc3c2cnn3-c2cccc(C)c2C)c(OC)n1 (configuration not stated),51.3% (active)
20,COc1cccc2cc(C(N)=O)/c(=N\NC(=O)c3ccccc3)oc12,23.9% (inactive)
21,O=C(c1cc(Cl)cc(Cl)c1)N1CCC(=O)N(C(COCc2ccccc2)Cc2ccccc2)CC1 (configuration not stated),7.41% (inactive)
